Shown are actives, neighbours in structure and some others; about 7.3% of the full set was active somewhere.
IP6K1 inh: inhibitors of human IP6K1; activity change, % (series mostly up to about 58 µM); IP6K1 kinase, ADP-Glo luminescence, 2 h; hits give low values; 140,000 tested, 0.81% active; in the data active means activity change below about -25%
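ADP-Glo luminescence measures ADP made by human IP6K1 during a 2 h RT reaction with ATP/IP6 (mix at 1.3 mM/130 uM); top library doses 57.5 and 19.1 uM final.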
3T3 cytotox: cytotoxic compounds in NIH 3T3 cells; 94,000 tested, 4.3% active; Potency, µM (highest dose often 96.7 µM), inactives show at the top dose activity change, negative = cytotoxicity, usual class: inhibitors; NIH 3T3 viability, CellTiter-Glo ATP luminescence, 48-72 h; further: potency means the concentration at half of the fitted maximal effect; nearly all actives have a fitted effect of over 55% in size
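ATP-dependent luminescence (CellTiter-Glo) served as the viability signal for NIH 3T3 cells treated with compound for 48 or 72 hr at 37 °C.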
Luciferase inh: inhibitors of firefly (Photinus pyralis) luciferase. purified P. pyralis luciferase, luminescence, biochemical. Potency, µM (highest dose often 115 µM), usual class: inhibitors. 76,000 tested, 2.5% active; further: potency means the concentration at half of the fitted maximal effect; nearly all actives have a fitted effect of over 65% in size
Target sequence (P08659 whole entry, looked up): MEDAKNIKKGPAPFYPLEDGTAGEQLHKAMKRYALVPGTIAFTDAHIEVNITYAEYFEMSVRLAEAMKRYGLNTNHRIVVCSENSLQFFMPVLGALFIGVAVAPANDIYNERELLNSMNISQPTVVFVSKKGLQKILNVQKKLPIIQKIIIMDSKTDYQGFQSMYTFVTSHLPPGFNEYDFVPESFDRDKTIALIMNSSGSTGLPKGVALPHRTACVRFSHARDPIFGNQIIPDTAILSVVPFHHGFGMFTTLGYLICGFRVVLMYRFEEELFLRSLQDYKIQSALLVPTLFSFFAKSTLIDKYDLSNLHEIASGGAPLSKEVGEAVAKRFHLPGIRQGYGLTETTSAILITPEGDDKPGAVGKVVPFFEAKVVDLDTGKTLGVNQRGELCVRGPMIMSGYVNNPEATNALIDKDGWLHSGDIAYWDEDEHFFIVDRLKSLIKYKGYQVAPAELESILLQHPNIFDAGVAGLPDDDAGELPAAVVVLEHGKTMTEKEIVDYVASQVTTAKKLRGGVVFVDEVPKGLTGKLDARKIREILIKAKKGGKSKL
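Biochemical qHTS: compound (6-point titration) added to 10uM D-luciferin plus 10uM ATP in Tris acetate pH 7.5 buffer with Mg, Tween-20 and BSA, then purified enzyme at 10nM; light output imaged.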
SNCA expr inh: inhibitors of alpha-synuclein (SNCA) gene expression | Potency, µM (titrated, usually from 57.2 µM), inactives show at the top dose activity change, negative = inhibition, actives largely listed as inhibitors | AID 1671194 | HEK-293 SNCA-luciferase knock-in, luminescence, 24 h | 140,000 tested, 0.17% active;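 further: potency means the concentration at half of the fitted maximal effect; plate controls were DMSO cells for no effect and cell-free wells for full effect; nearly all actives have a fitted effect of over 45% in size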
HEK cytotox: HEK 293 cell cytotoxicity. HEK 293 viability, ATP luminescence (CellTiter-Glo), 48-72 h. 94,000 tested, 6.6% active. Potency, µM (series often up to 115 µM), inactives show top-dose activity change, negative = cytotoxicity, actives largely listed as inhibitors. AID 1345083; further: potency means the concentration at half of the fitted maximal effect; nearly all actives have a fitted effect of over 60% in size
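Luminescence from cellular ATP, measured with CellTiter-Glo, indicates HEK 293 viability. Cells plated at 250 cells/well are treated with compound for 48 or 72 hr at 37 degree Celsius before reagent addition.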
SNCA viab count: counter-screen for SNCA expression inhibitors: cell viability; 150,000 tested, 0.12% active; HEK-293-SNCA-luc viability, GF-AFC fluorescence, 24 h; AID 1671193; Potency, µM (titrated, usually from 57.1 µM), inactives show top-dose activity change, negative = cytotoxicity, hits mostly cytotoxic;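 further: potency means the concentration at half of the fitted maximal effect; 0% = DMSO-treated cells and -100% = medium-only wells without cells; nearly all actives have a fitted effect of over 30% in size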
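HEK-293-SNCA-luc cells (1500/well) plated 24 h, then exposed 24 h to a dilution series; GF-AFC added 30 min at 37C, fluorescence 405/540 nm; normalised to medium-only and DMSO wells, Hill fit.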
The depositor's hits bear a star; i = inactive; ? = inconclusive; · = no result shown; [ ] = remark or other dose. Unless noted, the call rests on the fitted dose curve; in most records, active means well fitted curve in the direction sought with a large enough effect; inconclusive means small, poorly fitted or top-dose-only effect, or another doubt; inactive means no such curve, though single readings can be large; an effect the other way counts as inactive or inconclusive. Unless noted, on the % scale 0 is the no-effect control and ±100 the full control effect.

SMILES	IP6K1 inh	3T3 cytotox	Luciferase inh	SNCA expr inh	HEK cytotox	SNCA viab count
N#Cc1ccccc1CN1CCNc2nc(COc3cccc(N4CCOCC4)c3)n(Cc3ccccc3)c2C1=O	-15	?	i	-12%	?	?
CC1=C[C@@H](CNC(=O)c2ccccc2)[C@H](C(C)C)C[C@H]1Cc1nc2ccncc2[nH]1	-3	?	i	?	79µM*	-19%[87.6 µM]
Cc1ccc(CNC[C@H]2O[C@H](Cc3cc(-c4ccc(F)cc4)on3)CC[C@@H]2O)cc1	9	32µM*	i	68%[87.6 µM]	40µM*	-25%[87.6 µM]
O=C(Nc1ccccn1)[C@@H]1C[C@@H](c2ccc(F)cc2)N(Cc2ccccc2)C1	8	?	i	?	?	?
CC1(c2ccccc2)N(Cc2ccccc2)C(=O)OC12CCN(C(=O)c1cccc(O)c1)CC2 (configuration not stated)	-4	?	i	4%	79µM*	-1%
O=C1c2c(nc(COc3ccc4c(c3)OCO4)n2Cc2ccccc2)NCCN1Cc1ccccc1F	-12	?	i	?	35µM*	?
CNC(=O)c1cc(-c2ccccc2O)cc2c1OCCN2Cc1cccnc1	3	?	i	26%[87.6 µM]	-22%[172 µM]	-13%[87.6 µM]
Cc1ccc(-c2cc3c(=O)n(CCNC(=O)Cc4ccsc4)ccn3n2)cc1C	-11	?	5µM*	33%	?	-7%
CN(C)c1ccc(CN2CCNc3cc(Nc4cccnc4)ncc3C2)cc1	-14	?	63µM*	?	?	-9%[87.6 µM]
Cc1ccccc1C(=O)NCCn1cccc1-c1nc(-c2ccc3c(c2)OCO3)no1	1	?	?	11%	?	-22%
O=c1c2nc(-c3ccccc3)ccc2ncn1Cc1ccccn1	18	79µM*	i	-19%[87.6 µM]	-10%[172 µM]	-5%[87.6 µM]
Cc1ccc(C(=O)N2CCCN(c3cc(-c4ccc(C)c(C)c4)[nH]n3)CC2)cc1C	-2	?	i	-21%	35µM*	-19%
Cc1ccc(C(=O)NC2CCN(c3cc(C(F)(F)F)nc(C)n3)CC2)cc1	10	?	i	-11%	?	-7%
Cc1ccncc1C(=O)N1CC(N(C)Cc2cccnc2)C1	-3	5%	35µM*	90%	1%	1%
CCN(C(=O)CCC(=O)N1CCc2nc3cc(-c4ccc(OC)cc4)[nH]n3c(=O)c2C1)c1ccccc1	0	?	16µM*	?	?	-1%
O=C(C[C@@H]1CCNC[C@@H]1Cc1cc(-c2ccc(F)cc2)on1)N1CCC(Cc2ccccc2)CC1	2	20µM*	i	?	32µM*	5%
CN(C)c1ccc(C(=O)NC2CCN(c3cc(-c4ccc(Cl)cc4)[nH]n3)CC2)cc1	-8	-19%	i	-12%	?	-11%
O=S(=O)(c1ccccc1)N1CCC(c2noc(C3CC3)n2)C1 (configuration not stated)	-7	-23%	i	5%	-15%	-3%
Cc1nn(-c2ccc(C(F)(F)F)cc2)c(C)c1[C@@H]1C=C[C@@H](NC(=O)COCC(=O)O)C1	-1	-1%	i	-1%	-1%	7%
Cc1ccc(C)c(C(=O)Nc2ccc3c(N4CCCC4)ncnc3c2)c1	5	?	i	?	?	?
O=[S+]1([O-])NC2(CCN(Cc3ccc(OC(F)(F)F)cc3)C2)CNc2ccccc21 (configuration not stated)	8	?	i	?	50µM*	-7%
O=C(CCC1CCCN(S(=O)(=O)c2ccccc2)C1)N1CCN(c2ccccn2)CC1 (configuration not stated)	3	?	i	-27%	45µM*	0%
CCN1c2cc(C(=O)Nc3ccc(F)c(F)c3)ccc2C(=O)N2CCCCCC21 (configuration not stated)	-2	?	i	?	?	0%[12.5 µM]
COC(=O)CNC(=O)c1nc(-c2cccnc2)c2ccccn12	11	-8%[138 µM]	i	4%[87.6 µM]	-7%[172 µM]	9%[87.6 µM]
CC(=O)N(C1CCOCC1)C1CCN(S(=O)(=O)c2ccc(F)c(F)c2)CC1	18	-25%	·	?	-2%	23%
